Assay outcomes (PubChem)
The full list was thinned out, with hits kept by preference.
Sfp inh: blocks B. subtilis Sfp PPTase activity; Biochemical Sfp PPTase activity, qHTS; Q9F4F7; 310,000 compounds, 3.5% hits; Potency, µM, for inactives: largest response in the series, negative = inhibition, actives largely listed as inhibitors; AID 1490;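 also: the enzyme is Sfp with the accession as filed and its product quenches rhodamine fluorescence; 0% = enzyme reaction without inhibitor and -100% = no enzyme wells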
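Step 1, compound plus 15 nM Sfp-PPTase, 15 min, room temperature. Step 2, add rhodamine-CoA (5 uM) and BHQ-2-YbbR (12.5 uM). Step 3, read 525/598 nm fluorescence at 0 and 30 min.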
12-LOX inh: blocks human arachidonate 12S-lipoxygenase; 580,000 compounds, 1.1% hits; AID 1671190; P18054; purified 12hLO, xylenol orange hydroperoxide absorbance; Potency, µM (top dose mostly 108 µM), for inactives: top-dose activity change, negative = inhibition, hits mostly inhibitors; also: % is scaled to controls: 0 for no effect and ±100 for the full control effect
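Hydroperoxide product was detected by ferrous iron/xylenol orange as the 573 to 405 nm absorbance ratio. Arachidonic acid at 40 uM (final) was turned over for 30 min at room temperature by 150 nM human 12hLO, pH 7.0 Hepes buffer, after 15 min compound preincubation.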
GRP78 ERSR act: induces the endoplasmic reticulum stress response in human glioma cells. U87-MG GRP78 promoter luciferase reporter, 16 h. Potency, µM, for inactives: at the top dose activation, actives largely listed as activators. AID 602332. 420,000 compounds, 0.02% hits; also: series mostly up to about 76 µM; % of control where 0% means no effect; nearly all actives have a fitted effect of over 35% in size
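Stably transfected U87-MG human glioma cells carrying a GRP78-based luminescent sensor were seeded at 1000 cells/well, pin-dosed with compounds and incubated 16 h. Luciferase reagent was then added, and end-point luminescence was read after 10 min at room temperature.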
G9a inh: blocks human histone lysine methyltransferase G9a | 350,000 compounds, 8.8% hits | Potency, µM (series often up to 102 µM), without a hit: at the top dose activity, negative = inhibition, most hits filed as inhibitors | G9a H3K9 monomethylation, AlphaScreen, 2 h | Q96KQ7; also: % is scaled to controls: 0 for no effect and ±100 for the full control effect; nearly all actives have a fitted effect of over 75% in size
Target sequence (Q96KQ7 913-1193 limits assumed): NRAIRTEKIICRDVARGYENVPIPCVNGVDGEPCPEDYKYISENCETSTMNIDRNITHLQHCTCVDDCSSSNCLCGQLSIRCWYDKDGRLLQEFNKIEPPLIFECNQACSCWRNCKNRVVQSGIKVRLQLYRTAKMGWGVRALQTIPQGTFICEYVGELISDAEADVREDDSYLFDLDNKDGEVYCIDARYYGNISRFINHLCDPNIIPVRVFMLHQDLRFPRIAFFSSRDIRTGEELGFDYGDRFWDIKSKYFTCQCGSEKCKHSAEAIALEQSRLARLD
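Using a bead-based AlphaScreen, monomethylated H3K9 product from 2 h room-temperature reactions (G9a 20 nM, peptide 500 nM, SAM 20 uM) was detected with 0.5 ug/mL rabbit anti-H3K9me1 antibody.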
VDR inhibitor: inhibitors of human vitamin D receptor. VDR-SRC2-3 peptide fluorescence polarization, 2 h. Potency, µM, for the others: max response, negative = inhibition, most hits filed as inhibitors. 400,000 compounds, 0.93% hits; also: % is scaled to controls: 0 for no effect and ±100 for the full control effect
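The screen uses fluorescence polarization to detect compounds that interfere with recruitment of the SRC2-3 coactivator peptide to VDR; plates are read after 2 h at room temperature.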
* = called active by the depositor; ? = inconclusive; . = no result given; [ ] = another dose, or the depositor's remark. Calls follow the shape of the dose curve; as a rule, active = well fitted curve in the direction sought with a large enough effect; inconclusive = small, poorly fitted or top-dose-only effect, or another doubt; inactive = no such curve, though single readings can be large; an effect the other way counts as inactive or inconclusive. Potency is read from the fitted curve at half-maximal effect.

SMILES | Sfp inh | 12-LOX inh | GRP78 ERSR act | G9a inh | VDR inhibitor
O=C(CCOc1ccccc1)Nc1ccc(N2CCOCC2)cc1 | . | -15.6% | . | . | .
Cc1ccc(C(=O)NCCCNC(=O)c2ccccn2)cc1 | 11.0% | 17.7% | -1.9% | 16.6% | 23.8%
O=c1c2ccccc2sc2ccc(NCCCN3CCOCC3)cc12 | . | 14.1µM* | -4.8% | . | -18.1%
COC(=O)C1=C(C)OC(N)=C(C#N)C1c1ccccc1F (stereo not given) | -1.5% | 0.0% | -1.7% | -1.9%[59 µM] | ?
C/C(=N\NC(=O)c1ccccn1)c1ccc(Cl)cc1 | 89.1µM* | 0.0% | -6.5% | . | 7.7%
Nc1cccnc1Sc1ccc([N+](=O)[O-])cn1 | ? | -21.2% | 2.4% | 1µM* | -23.6%
Oc1ccc(NCc2ccc(OCc3ccccc3Cl)cc2)cc1 | . | ? | ? | 3.16µM* | ?
CC(C)C(NC(=O)c1cnn(C)c1)c1ccc(F)cc1 (stereo not given) | . | 26.3% | . | . | .
COc1cc(/C=C2/SC(=S)N(Cc3ccccc3)C2=O)ccc1OS(C)(=O)=O | 4.0% | -29.2% | 14.1% | 12.6µM* | -5.0%
O=C(/C=C\c1ccc2c(c1)OCO2)c1ccc(F)cc1 | -0.6% | . | -1.7% | . | .
CCc1ccc(-n2nc3cc(C)c(NC(=O)c4cc(OC)cc(OC)c4)cc3n2)cc1 | . | -24.3% | 1.5% | 5.62µM* | -1.6%
Clc1ccc(-c2nc3ccccn3c2Nc2ccc3c(c2)OCCO3)s1 | . | 25.1µM* | 4.8% | 17.5%[59 µM] | -14.6%
O=C(O)c1ccc(Cl)c(S(=O)(=O)Nc2ccccc2Cc2ccccc2)c1 | 12.8% | ? | -3.6% | 79.4µM* | 6.4%
COc1ccccc1C(=O)Oc1ccccc1C(=O)Nc1ccccc1 | 9.0% | -1.1% | -2.8% | -7.3% | -7.4%
Cc1ccc2c(c1)c1c(n2CC(O)CNC2CCCC2)CCCC1 (stereo not given) | -5.5% | ? | -3.5% | 20µM* | -6.0%
Brc1ccc(-c2nnc(-c3ccccc3Br)o2)cc1 | 50.1µM* | -0.7% | -0.7% | 57.4% | 2.9%
COc1ccccc1-n1c(CNC(=O)c2ccc(S(=O)(=O)N3CCCCC3)cc2)n[nH]c1=S | 2.5% | -27.2% | -4.6% | 22.4µM* | -23.9%
COCCOc1nc2c(c(=O)n(C)c(=O)n2C)n1Cc1ccc(C)cc1 | . | 4.4% | . | . | .
CCCCCSc1nnc2c(n1)OC(c1ccc(C)s1)N(C(C)=O)c1ccccc1-2 (stereo not given) | . | -30.1% | 4.1% | ? | -28.5%
Cc1c(CC(=O)NCCCn2ccnc2)c(=O)oc2c(C)c(O)ccc12 | . | -19.3% | . | . | .
CNCCc1cnc(CCC(c2ccccc2)c2ccccc2)[nH]1 | . | . | -5.4% | 10µM* | -13.2%
O=C(COc1ccc2nc3n(c(=O)c2c1)CCCCC3)NC1CC1 | . | -3.4% | . | . | .
Cc1ccc(-n2ncc(C(=O)NCC3CCN(C4CCCC4)C3)c2C2CCN(C(=O)OC(C)(C)C)CC2)cc1 (stereo not given) | -8.4% | -10.5% | -2.2% | 70.8µM* | -12.6%
CCOc1cccc(-c2nnc3sc(-c4cccs4)nn23)c1 | -1.8% | -15.0% | -5.0% | 14.7% | -13.1%
CCN1CCN(C(=O)COCc2cc(-c3ccc4c(c3)OCO4)on2)CC1 | 4.1% | -11.7% | -3.9% | ? | ?
SMILES | Sfp inh | 12-LOX inh | GRP78 ERSR act | G9a inh | VDR inhibitor
COc1ccc(N2CCN(C(=O)CCc3ccccc3OC)CC2)cc1 | 8.6% | 0.0% | -0.8% | 79.4µM* | -13.2%
COc1ccccc1NC(=O)c1c(NC(=O)COc2ccccc2)sc2c1CCCCC2 | . | -11.9% | -2.8% | 11.5%[59 µM] | -14.3%
CC1(C)CC(=O)C(Sc2nnc(-c3ccc(O)cc3)n2CC2CCCO2)C(=O)C1 (stereo not given) | 44.7µM* | ? | -4.8% | 28.2µM* | -0.3%
Cc1ccc(/C=C/C(=O)Nc2ccc([N+](=O)[O-])cc2)o1 | 14.1µM* | 6.31µM* | 6.4% | 28.2µM* | -1.3%
O=C(CSc1ccccc1C(=O)O)c1ccc([N+](=O)[O-])cc1 | -94.5% | -9.5% | 0.5% | 20µM* | ?
N#C/C(=C\c1ccc(O)c(O)c1)C(=O)N1CCc2ccccc21 | . | ? | 1.1% | 6.31µM* | -0.2%
